Marburg entry inh = inhibitors of Marburg virus binding or cell entry | Marburg virus pseudotyped entry inhibition, cell reporter | Potency, µM (series often up to 37.8 µM), usual class: inhibitors | hit rate 1.8% among 300,000; calls by dose curve; tested in HEK293 cells
HCV inh = HCV inhibition; Huh7.5.1 HCVcc-Cre infection, luciferase reporter, 44 h; Potency, µM (series often up to 41.8 µM), usual class: inhibitors; hit rate 3.4% among 340,000; active = well fitted inhibition curve with a large enough effect; inconclusive = small, poorly fitted or top-dose-only effect, or another doubt; inactive = no such curve, though single readings can be large or run the other way
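Whole-lifecycle infectious HCVcc-Cre system; cells 1,000/well, compound then virus (~0.5 moi) added 4 h after plating, 44 h culture. Luciferase read 15 sec following 15 min substrate incubation, room temp.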
HCMV inh = blocks human cytomegalovirus replication. HFF cells, HCMV-luciferase reporter, 72 h; active compounds read low. activity change, negative = inhibition, % at 57.5 µM. hit rate 4.5% among 410,000. AID 1259415; in the data active = activity change below about -60%; inconclusive = no clear call, values can overlap the other calls; inactive = above about -39%
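Cell-based, HFFs, 1000 cells/well, 16 h 37C; cpds in DMSO + HCMV-luc, MOI 1 PFU/cell; 72 h 37C; OneGlo luminescence after 5 min RT; norm. to buffer vs Salinomycin 10uM.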
FMDV antiviral = foot and mouth disease virus antiviral activity; FMDV antiviral cell-based qHTS; Potency, µM (titrated, usually from 57.9 µM), usual class: inhibitors; hit rate 1.2% among 410,000; calls by dose curve; tested in HEK293T cells; also: read-out not given here; nearly all actives have a fitted effect of over 45% in size
SARS PLpro yeast = inhibitors of SARS-CoV papain-like protease in yeast | S. cerevisiae expressing SARS-CoV PLpro, growth rescue | Potency, µM (doses to about 32.9 µM), actives largely listed as activators | hit rate 0.19% among 330,000 | AID 485353; calls by dose curve; also: nearly all actives have a fitted effect of over 55% in size
LASV entry inh = inhibitors of Lassa virus binding or cell entry | Lassa virus pseudotype entry inhibition, cell reporter | Potency, µM (series often up to 37.9 µM), usual class: inhibitors | hit rate 1.2% among 300,000 | AID 540256; calls by dose curve; tested in HEK293 cells; also: nearly all actives have a fitted effect of over 50% in size
Numbers stand for hits; n = inactive; u = inconclusive; x = not tested or not shown. Compounds with a hit are over-represented: about 8% of the library has one in this group of screens.

SMILES | Marburg entry inh | HCV inh | HCMV inh | FMDV antiviral | SARS PLpro yeast | LASV entry inh
Cc1ccc(NC(=O)COc2ccccc2)cc1S(=O)(=O)N1CCCCCC1 | u | u | n | 28.2µM | n | u
COc1ccccc1-c1ccc2ncnc(N3CCNCC3)c2c1 | x | x | x | n | x | x
Cc1cc2oc(C(=O)Nc3ccc(S(=O)(=O)N(C)c4ccccc4)cc3)cc(=O)c2cc1C | u | x | n | n | x | u
CCc1ccc2nc3nc(C)cc(C)c3c(N)c2c1 | u | u | n | x | n | u
COc1ccccc1CNc1nc(NCCNC(C)=O)c2sccc2n1 | x | x | n | n | x | x
CCCN1C(=O)/C(=C/c2ccc(C)s2)SC1=Nc1ccc(OC)cc1 | n | n | n | n | n | u
O=C(c1ccc(Br)cc1)c1cc([N+](=O)[O-])ccc1N1CCCCC1 | 0.73µM | u | -91 | n | n | u
CCCNC(=O)OC[C@H]1O[C@H](CCON=CC[C@@H]2C=C[C@H](OC(C)=O)[C@@H](COC(C)=O)O2)C=C[C@H]1Oc1ccc(OC)cc1 | n | x | x | x | x | n
COc1ccc2c(c1)[C@@H](NS(C)(=O)=O)[C@H](C)[C@@H](C(C)C)N2 | x | x | n | x | x | x
Cc1cc(C)c2nc(NNC(=O)c3cc(-c4cccs4)nc4ccccc34)sc2c1 | u | 10µM | n | u | u | u
CCOc1ccccc1-c1noc(CSc2nnc(-c3ccccc3)n2-c2ccc(OC)cc2)n1 | u | x | n | u | x | n
Cc1cccc(Cn2c(SCc3ccc(C(=O)N4CCCCCC4)cc3)nc3ccncc32)c1 | n | x | -90.2 | n | x | u
Cc1ccc(S(=O)(=O)NN2C(=O)c3ccccc3NC2c2ccccn2)cc1 (centres undefined) | 7.9µM | u | n | n | n | u
CCOc1ccc(CCNC(=O)c2[nH]c3cc(OC)ccc3c2Sc2ccccc2)cc1OCC | u | x | n | n | x | n
O=C(NC1CCCCC1)[C@H](CSCc1ccccc1)N1Cc2ccccc2C1=O | n | n | -60 | n | n | n
Cc1ccc(CNC(=O)c2ccc(Cn3c(SCc4ccc(F)cc4)nc4cccnc43)cc2)o1 | u | x | n | n | x | x
COc1cc(/C=C2\COC/C(=C\c3cc(OC)c(OC)c(OC)c3)C2=O)cc(OC)c1OC | u | 1µM | -97.7 | 3.55µM | n | u
COCCN(C(=O)CCl)C(C(=O)NC1CCCCC1)c1ccccc1C (centres undefined) | 8.9µM | u | -98 | 20µM | n | u
Cc1ccc(-c2nc(C3CCN(S(=O)(=O)c4ccc(C(C)(C)C)cc4)CC3)no2)cc1 | n | n | -98.0 | n | n | x
CC(C)n1ncc2c(C(=O)Nc3ccc(S(N)(=O)=O)cc3)cc(C3CC3)nc21 | x | n | n | u | n | x
CCOc1ccccc1C(=O)N1CC(=O)Nc2ccc(Cl)cc2C1c1ccccc1 (centres undefined) | n | x | n | n | x | n
CCc1ccc2oc(C(=O)N3CCN(c4ccc(OC)cc4)CC3)cc(=O)c2c1 | u | u | -63 | u | n | u
Cc1nc2ccccn2c1C(=O)NC1CCCc2ccccc21 (centres undefined) | x | 7.08µM | -72.3 | u | n | x
COc1cc(OC)c(OC)cc1CN1CCc2nc(Nc3ccc4c(c3)OCCO4)ncc2C1 | x | x | n | u | x | n
Cc1nc(-c2ccc(NC(=O)CC(C)C)cc2)cs1 | n | n | -76 | n | n | u
SMILES | Marburg entry inh | HCV inh | HCMV inh | FMDV antiviral | SARS PLpro yeast | LASV entry inh
Cc1ccc2c(c1)nnn2C1CCN(CC(=O)N(c2ccccc2)c2ccccc2)CC1 | x | u | -69.9 | n | n | x
COc1cc(C(CC(=O)Nc2cc(C)ccc2C)N2Cc3ccccc3C2=O)cc(OC)c1OC (centres undefined) | x | x | n | n | x | n
OC1(c2cccnc2)CCN(Cc2ccc3c(c2)CN(Cc2ccsc2)CCO3)CC1 | x | x | x | n | x | x
CCCCc1c(-c2ccc(F)cc2)ncn1CCc1ccccc1OC | x | x | -62 | 25µM | x | x
COc1ccc(S(=O)(=O)NCCSc2nnnn2-c2ccccc2)cc1OC | n | x | n | n | x | n
COc1ccc(CCCc2nnc(SCC(=O)Nc3nccs3)n2C)cc1C | n | n | n | n | n | 21µM
COc1cccc(CNc2ncnc3cc(Cl)ccc23)c1 | u | 11.2µM | u | u | n | n
CSc1ncc(C(=O)N2CCN(c3cccc(C(F)(F)F)c3)CC2)c(C)n1 | x | x | n | n | x | n
Cc1[nH]cnc1C(=O)N/N=C/c1ccc([N+](=O)[O-])s1 | u | u | -90 | n | n | n
C[C@H](NC(=O)OC(C)(C)C)c1nnc(SCC(=O)c2ccc(Cl)cc2)o1 | n | u | n | u | n | n
CN(C)C1(CNC(=O)COc2ccc(C(C)(C)C)cc2)CCCCC1 | u | x | n | n | x | n
COc1ccc(C2(CNC(=O)C(=O)Nc3ccccc3C)CCCC2)cc1OC | n | x | n | u | x | u
C=CCN1c2ccccc2[C@]23C[C@@H](C(=O)OC)N(C(=O)Nc4ccc(C(F)(F)F)cc4)C2=NC(C(=O)OC)=C(C(=O)OC)[C@H]13 | n | x | x | x | x | x
COc1ccc(C(F)(F)F)cc1N/C=C\c1nnnn1-c1ccccc1 | n | u | n | n | n | n
Cc1ccc(NC(=O)CNC(=O)Cn2c(C)cc3ccccc3c2=O)cc1F | n | x | n | n | x | n
CCN(CC)CC(O)Cn1c(C)c(-c2ccccc2)c2cc([N+](=O)[O-])ccc21 (centres undefined) | u | 14.1µM | -67.9 | n | n | u
Cc1ccc(S(=O)(=O)NC(C)(C)CSc2nnc(Nc3ccccc3)s2)cc1 | u | 17.8µM | n | u | n | u
COc1cccc(C(C(=O)NC2CCCCC2)N(CCN2CCOCC2)C(=O)C2COc3ccccc3O2)c1 (centres undefined) | n | n | n | n | n | n
CC(C)C(=O)Nc1cc2c(cc1C(=O)c1ccccc1)OCCO2 | n | n | n | n | n | n
CCC(C)c1ccccc1NC(=O)COC(=O)c1ccc2[nH]c3c(c2c1)CCCC3 (centres undefined) | 2.24µM | u | -99.8 | 28.2µM | n | u
CCOC(=O)C1CCCN(S(=O)(=O)c2cc(C(=O)OC)n(C)c2)C1 (centres undefined) | x | 6.3µM | -60 | u | n | x
COCCn1c(CCC(=O)Nc2ccc(OC)c(OC)c2)nc2cccnc21 | n | x | n | n | x | u
COc1ccc(C(OCC(O)CNC(C)c2ccccc2)c2ccc(OC)cc2)cc1 (centres undefined) | 3.55µM | n | n | n | n | u
COc1ccc(NC(=O)c2cc(-c3ccco3)on2)cc1OC | n | 11.2µM | n | n | n | n
Cn1c(=O)c2c(nc(N3CCCCCC3)n2Cc2cccc3ccccc23)n(C)c1=O | u | u | u | 28µM | n | n
O=C(C1CCN(c2ncnc3c2nc2n3CCCCC2)CC1)N1CCN(c2cccc(Cl)c2)CC1 | x | u | -91.1 | 22.4µM | n | n
c1ccc(Cc2nc3ccccc3[nH]2)cc1 | x | n | n | n | n | x
CCOc1ccc(N(CC(=O)Nc2cccc(N(C)S(C)(=O)=O)c2)S(=O)(=O)c2ccccc2)cc1 | u | u | -64 | n | n | u
O=C(c1ccc2c(c1)OCO2)N(Cc1cccs1)C1(C(=O)NC2CCCCC2)CCCCC1 | 8.91µM | u | u | u | n | u
